Each compound was assayed on T1, ERK4. Settings: concentration: 1 μM, replicates: in singlicate; n = 1.
T1 construct: gene MAPK4
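Further: KINOMEscan kinase panel screen.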

Structure (SMILES) | %Inh
N#Cc1c(N2CCOCC2)sc(-c2ccn[nH]2)c1-c1ccc(Cl)cc1 | 0%
c1ccc(-c2cc(-c3c[nH]nc3-c3ccccn3)ccn2)cc1 [GW576604] | 3%
O=C(NCCCN1CCOCC1)c1cccc(Nc2nccc(Nc3ccc(Oc4ccccc4)cc3)n2)c1 [GW663929] | 34%
CCCCCc1nc2c(N)ncnc2n1CCCCC [SKF-97255] | 0%
Cc1c(Cn2c(C)nn3c(=O)cc(N4CCOC(C)C4)nc23)cccc1C(F)(F)F (stereo not drawn) [GSK2344444] | 11%
O=C(NCCNc1ccnc(Nc2ccc(F)cc2)n1)c1cc2ccccc2s1 [GSK1379874] | 3%
CC(C)Oc1ccc2c(-c3ccnc(Nc4ccc(N5CCN(C)CC5)cc4)n3)cnn2n1 [GW696155] | 47%
COc1cc2c(cc1OCCN1CCN(C)CC1)ncc1c3ccc(C#N)cc3[nH]c21 | 10%
CC(=O)Nc1ccc(COc2ccc(Nc3ccnc4cc(-c5ccccn5)ccc34)cc2)cc1.Cl [GW440148] | 47%
CC(C)(C)n1cnc2c(N)ncnc21 [SKF-97359] | 15%
CN(C1=C(c2ccccc2)C(=O)NC1=O)c1ccccc1 [SB-334860] | 44%
Cl.Nc1ncnc2occ(-c3ccc(NC(=O)Nc4cc(C(F)(F)F)ccc4F)cc3)c12 [SB-707548] | 8%
NS(=O)(=O)c1cccc(-c2ccc3nccc(-c4cccc(S(N)(=O)=O)c4)c3c2)c1 [GW867253] | 0%
NS(=O)(=O)c1cccc(-c2ccc3ncc(N4CCOCC4)nc3c2)c1 [GSK1535721] | 0%
COc1ccc(CNC(=O)NC2CCN(c3ccnc(Nc4ccc(OC)cc4)n3)C2)cc1 (stereo not drawn) [GSK1379727] | 20%
Cc1nnc(-c2ccc(C)c(-c3ccc(C(=O)Nc4ccc(NS(C)(=O)=O)cc4)cc3)c2)o1 [GW702865] | 0%
Cc1nnc(-c2ccc3occ(-c4ccc(C(C)O)cc4)c3c2)o1 (stereo not drawn) | 10%

Structure (SMILES) | %Inh
[2H]C([2H])(c1cccc(C(F)(F)F)c1C)n1ccn2c(=O)nc(N3CCOCC3)cc12 [GSK2336394] | 0%
NCC(NC(=O)c1cc(-c2cn[nH]c2)c(-c2ccnc3[nH]ccc23)s1)c1ccccc1.O=C(O)C(F)(F)F.O=C(O)C(F)(F)F (stereo not drawn) [GSK1325775] | 9%
O=C(NCCNc1ccnc(Nc2ccc(F)cc2)n1)Nc1ccccc1F [GSK1379880] | 8%
COc1ccc(S(=O)(=O)NC2CCN(c3cc(C)nc(Nc4cccc(C#N)c4)n3)CC2)cc1.O=C(O)C(F)(F)F [GSK1653539] | 0%
O=C1NC(=O)C(N2CCc3ccccc32)=C1c1cccc(Cl)c1 [SB-408010] | 0%
O=c1cc(N2CCOCC2)nc2n(Cc3cccc(Cl)c3Cl)c(C3CC3)nn12 [GSK2358994] | 0%
O=c1cc(N2CCOCC2)nc2n(Cc3cccc(F)c3)ccn12 [GSK2297430] | 0%
Cl.Cl.Cl.Fc1ccc(-c2ncn(C3CCNCC3)c2-c2ccnc(Nc3ccccc3)n2)cc1 [SB-238039] | 0%
CSc1ccc(-c2cc3ncnc(SCC(=O)O)c3s2)cc1 | 14%
O=C(c1ccc(-c2cc(-c3c[nH]nc3-c3ccccn3)ccn2)cc1)N1CCOCC1 [GW812171] | 16%
COc1ccc(Nc2nccc(N3CCC(NC(=O)Nc4cc(C)ccc4C)C3)n2)cc1 (stereo not drawn) [GSK1379741] | 1%
Fc1ccc(-c2nn3c(OCC(F)(F)F)cccc3c2-c2ccncc2)cc1 [GW514784] | 9%
N#Cc1ccc(-c2cc(-c3c[nH]nc3-c3ccccn3)ccn2)cc1 [GW693028] | 3%
COc1cc2ncn(-c3cc(OCc4sccc4Cl)c(C(N)=O)s3)c2cc1OC [GSK448459] | 0%
NS(=O)(=O)CCc1cccc(Nc2nccc(-c3c(-c4cccc(NC(=O)c5c(F)cccc5F)c4)nn4ccccc34)n2)c1 [GSK336735] | 10%
O=C(Nc1n[nH]c2cc(-c3cccc(F)c3)ccc12)C1CC1 [SB-735464] | 0%

What follows are compounds tested on T2, ERK5. Settings: concentration: 1 μM, replicates: in singlicate; n = 1.
T2 construct: gene MAPK7

Structure (SMILES) | %Inh
N#Cc1c(N2CCOCC2)sc(-c2ccn[nH]2)c1-c1ccc(Cl)cc1 | 0%
c1ccc(-c2cc(-c3c[nH]nc3-c3ccccn3)ccn2)cc1 [GW576604] | 0%
O=C(NCCCN1CCOCC1)c1cccc(Nc2nccc(Nc3ccc(Oc4ccccc4)cc3)n2)c1 [GW663929] | 27%
CCCCCc1nc2c(N)ncnc2n1CCCCC [SKF-97255] | 0%
Cc1c(Cn2c(C)nn3c(=O)cc(N4CCOC(C)C4)nc23)cccc1C(F)(F)F (stereo not drawn) [GSK2344444] | 0%
O=C(NCCNc1ccnc(Nc2ccc(F)cc2)n1)c1cc2ccccc2s1 [GSK1379874] | 0%
CC(C)Oc1ccc2c(-c3ccnc(Nc4ccc(N5CCN(C)CC5)cc4)n3)cnn2n1 [GW696155] | 45%
NCCNS(=O)(=O)c1ccc(-c2ccnc3[nH]ccc23)cc1 [GSK977617] | 0%
COc1cc2c(cc1OCCN1CCN(C)CC1)ncc1c3ccc(C#N)cc3[nH]c21 | 22%
CC(=O)Nc1ccc(COc2ccc(Nc3ccnc4cc(-c5ccccn5)ccc34)cc2)cc1.Cl [GW440148] | 14%
CC(C)(C)n1cnc2c(N)ncnc21 [SKF-97359] | 4%
CN(C1=C(c2ccccc2)C(=O)NC1=O)c1ccccc1 [SB-334860] | 0%
Cl.Nc1ncnc2occ(-c3ccc(NC(=O)Nc4cc(C(F)(F)F)ccc4F)cc3)c12 [SB-707548] | 12%
NS(=O)(=O)c1cccc(-c2ccc3nccc(-c4cccc(S(N)(=O)=O)c4)c3c2)c1 [GW867253] | 0%
NS(=O)(=O)c1cccc(-c2ccc3ncc(N4CCOCC4)nc3c2)c1 [GSK1535721] | 10%
COc1ccc(CNC(=O)NC2CCN(c3ccnc(Nc4ccc(OC)cc4)n3)C2)cc1 (stereo not drawn) [GSK1379727] | 0%
Cc1nnc(-c2ccc(C)c(-c3ccc(C(=O)Nc4ccc(NS(C)(=O)=O)cc4)cc3)c2)o1 [GW702865] | 0%

Structure (SMILES) | %Inh
Cc1nnc(-c2ccc3occ(-c4ccc(C(C)O)cc4)c3c2)o1 (stereo not drawn) | 7%
[2H]C([2H])(c1cccc(C(F)(F)F)c1C)n1ccn2c(=O)nc(N3CCOCC3)cc12 [GSK2336394] | 0%
NCC(NC(=O)c1cc(-c2cn[nH]c2)c(-c2ccnc3[nH]ccc23)s1)c1ccccc1.O=C(O)C(F)(F)F.O=C(O)C(F)(F)F (stereo not drawn) [GSK1325775] | 0%
O=C(NCCNc1ccnc(Nc2ccc(F)cc2)n1)Nc1ccccc1F [GSK1379880] | 0%
COc1ccc(S(=O)(=O)NC2CCN(c3cc(C)nc(Nc4cccc(C#N)c4)n3)CC2)cc1.O=C(O)C(F)(F)F [GSK1653539] | 0%
O=C1NC(=O)C(N2CCc3ccccc32)=C1c1cccc(Cl)c1 [SB-408010] | 0%
O=c1cc(N2CCOCC2)nc2n(Cc3cccc(Cl)c3Cl)c(C3CC3)nn12 [GSK2358994] | 0%
O=c1cc(N2CCOCC2)nc2n(Cc3cccc(F)c3)ccn12 [GSK2297430] | 0%
CSc1ccc(-c2cc3ncnc(SCC(=O)O)c3s2)cc1 | 2%
O=C(c1ccc(-c2cc(-c3c[nH]nc3-c3ccccn3)ccn2)cc1)N1CCOCC1 [GW812171] | 0%
COc1ccc(Nc2nccc(N3CCC(NC(=O)Nc4cc(C)ccc4C)C3)n2)cc1 (stereo not drawn) [GSK1379741] | 0%
Fc1ccc(-c2nn3c(OCC(F)(F)F)cccc3c2-c2ccncc2)cc1 [GW514784] | 0%
N#Cc1ccc(-c2cc(-c3c[nH]nc3-c3ccccn3)ccn2)cc1 [GW693028] | 0%
COc1cc2ncn(-c3cc(OCc4sccc4Cl)c(C(N)=O)s3)c2cc1OC [GSK448459] | 0%
NS(=O)(=O)CCc1cccc(Nc2nccc(-c3c(-c4cccc(NC(=O)c5c(F)cccc5F)c4)nn4ccccc34)n2)c1 [GSK336735] | 45%
O=C(Nc1n[nH]c2cc(-c3cccc(F)c3)ccc12)C1CC1 [SB-735464] | 8%

Source: PMC5540273 (PLoS ONE, 2017)
